ChEMBL document CHEMBL1157539, “Thousands of chemical starting points for antimalarial lead identification” (Nature, 2010)

Tests used:
Assay type in all cases: functional
Plasmodium falciparum [1] = assay: GSK_TCMDC: Inhibition of Plasmodium falciparum 3D7 in whole red blood cells, using parasite LDH activity as an index of growth. Test compounds present at 2uM
Plasmodium falciparum [2] = assay: GSK_TCMDC: Inhibition of Plasmodium falciparum Dd2 in whole red blood cells, using parasite LDH activity as an index of growth. Test compounds present at 2uM
HepG2 = assay: GSK_TCMDC: Percent inhibition of human HepG2 cell line. Test compounds present at 10uM.

SMILES | Inhibition (Plasmodium falciparum [1]) [%] | Inhibition (Plasmodium falciparum [2]) [%] | Inhibition (HepG2) [%]
COc1ccc(-c2ccc(NC(=O)c3cccc(Cl)c3)c(F)c2)cc1CNC(C)C.O=C(O)C(F)(F)F | 93 | 14 | 19
CC(C)CN1C(=O)c2ccccc2C(C(=O)Nc2cccc(C#N)c2)C1c1cccs1 (stereo unspecified) | 100 | 100 | 11
Fc1ccc(OC2CN(c3nccc(NCc4ccccc4Cl)n3)C2)cc1 | 98 | 99 | 0
COc1cc2c(Nc3ccc(Br)cc3F)ncnc2cc1OCC1CCN(C)CC1.Cl | 97 | 16 | 10
Cc1cccc2nc(-c3ccc(-c4ccc(CN5CCC(C(N)=O)CC5)cc4)s3)[nH]c12.O=C(O)C(F)(F)F | 97 | 51 | 4
CCN(CC)CCCOc1ccc(Nc2nccc(-c3c(-c4cccc(NC(=O)c5c(F)cccc5F)c4)nn4ccccc34)n2)cc1F | 100 | 99 | 86
CC(CN(C)C)C(=O)Nc1ccc(-c2cccc(-c3nc4ccccc4[nH]3)c2)cc1 (stereo unspecified) | 99 | 57 | 68
N#Cc1ccc(C=Cc2nccc3c2[nH]c2ccccc23)cc1 | 97 | 28 | 33
CC(=O)Nc1ncc(C(=O)Nc2cccc(-c3ccc(-c4nc5cccc(C)c5[nH]4)cc3)c2)s1 | 100 | 78 | 69
COc1ccc2nccc([C@@H](O)CN3CCC(NCc4nc5ccc(F)cc5[nH]4)CC3)c2c1.O=C(O)C(=O)O | 100 | 4 | 20
COc1ccc(-c2ccc(NC(=O)c3ccc(Cl)cc3)cc2)cc1CN(C)CCN(C)C.O=C(O)C(F)(F)F | 97 | 61 | 37
CC(C)(C)c1ccc(CNC(=O)c2ccc(CNC3CCC(N)CC3)s2)cc1 (stereo unspecified) | 100 | 10 | 41
Cc1cccc(/C=C/C(=O)NC2CCC(N3CCC(c4ccccc4C)CC3)CC2)c1 (stereo unspecified) | 92 | 20 | 67
COc1ccc(OC)c(NC(=O)CSc2nc(-c3ccccc3Cl)ns2)c1 | 95 | 32 | 0
Cc1ccc(CNC(=O)[C@H](Cc2ccccc2)Nc2cc(C)nc(NCC3CCCCC3)n2)cc1.O=C(O)C(F)(F)F | 100 | 89 | 0
CCN(CC)CCNc1c2ccc(Cl)cc2nc2ccc(OC)nc12.Cl | 100 | 99 | 20
CCN(CC)/C(=N/C(=N)NCc1ccc(Cl)cc1)NCCCCCCN/C(=N\C(=N)NCc1ccc(Cl)cc1)N(CC)CC | 100 | 100 | 18
O=C(Nc1ccccc1)N(Cc1ccc(-c2ccc(CNCc3ccc4c(c3)OCO4)cc2)cc1)C1CCN(Cc2ccccc2)CC1.O=C(O)C(F)(F)F | 98 | 41 | 21
O=C(Nc1cccc(F)c1)c1ccc(C(=O)NC2CCN(CC3CCCCC3)CC2)cc1.O=C(O)C(F)(F)F | 96 | 16 | 22
CC(C)C1C(O)=C(c2ccc3ccccc3c2)C(=O)N1CC1CCCCC1 (stereo unspecified) | 84 | 43 | 11
CN(C)C(=S)N/N=C1/C(=O)Nc2ccc(OC(F)(F)F)cc21 | 93 | 52 | 36

SMILES | Inhibition (Plasmodium falciparum [1]) [%] | Inhibition (Plasmodium falciparum [2]) [%] | Inhibition (HepG2) [%]
O=[N+]([O-])c1cccc(/C=N/Nc2ccnc3ccc(C(F)(F)F)cc23)c1 | 96 | 35 | 0
Cl.O=C(Nc1ccc(SC(F)(F)F)cc1)Nc1ccnc2ccccc12 | 95 | 42 | 26
COc1ccc2nccc(N3CCN(CCNCc4ccc5c(n4)NC(=O)CS5)CC3)c2n1.Cl | 100 | 67 | 10
CCCc1cc(C(=O)N[C@@H](Cc2ccccc2)[C@H](O)CNC(C)C)c(F)c(N2CCCC2=O)c1 | 90 | 22 | 0
COc1ccc(CCCN2C(=O)C(c3ccccc3)(c3ccccc3)N=C2N)cc1.O=C(O)C(F)(F)F | 94 | 76 | 21
COc1ccc(-c2ccc(NC(=O)c3cccc(F)c3)cc2)cc1CN1CCCN(C)CC1.O=C(O)C(F)(F)F | 100 | 49 | 32
COc1ccc2nccc([C@@H](O)CN3CCC(NC(=O)/C=C/c4ccnc5ccccc45)CC3)c2c1 | 91 | 12 | 19
O=C(Nc1cccc(C(F)(F)F)c1)Nc1ccc(Cl)c(Cl)c1 | 100 | 100 | 5
CCN(CC)CCN(Cc1ccc(-c2ccc(C(F)(F)F)cc2)cc1)C(=O)Cn1cc(Cc2cnn(C)c2)c(=O)nc1/C=C/c1cccc(F)c1F.O=C(O)C(O)C(O)C(=O)O | 95 | 98 | 11
CC(C)(CNC(=O)[C@@H]1CCCN(CCOc2ccc(Cl)cc2)C1)c1nc(-c2ccc(Cl)c(O)c2)c(-c2ccncc2)[nH]1.Cl | 92 | 57 | 58
Cc1cccc(NC(=O)Nc2ccc(I)c(OCCN(C)C)c2)c1C | 96 | 17 | 13
COc1ccccc1CNC(=O)C(=O)Nc1c(-c2ccccc2)[nH]c2ccccc12 | 99 | 91 | 0
CC1CN(Cc2cccc(F)c2)CCN1c1ccc(NC(=O)c2cccs2)cc1.O=C(O)C(F)(F)F (stereo unspecified) | 96 | 96 | 0
Cl.O=C(c1ccc(Cl)cc1)C1CCN(CCCOc2ccc3c(c2)CCNCC3)CC1 | 93 | 23 | 78
Cc1c(Cl)cccc1S(=O)(=O)Nc1cccc(CCN2CCC(N3CCCCC3)CC2)c1 | 100 | 82 | 38
Cc1cc(C2CCN(CCCCNC(=O)c3ccc(-c4ccc(C#N)cc4)cc3)CC2)c(C)cc1OCCO | 96 | 68 | 20
Cc1ccccc1N1CCN(c2ccc(C(=O)Nc3ccccc3)cc2)CC1 | 89 | 91 | 22
CC(=O)Nc1ccc(C(=O)Nc2cccc(-c3csc(-c4nc5ccccc5[nH]4)c3)c2)cn1 | 100 | 97 | 6
Cc1[nH]c(C)c(Cc2ccc(Oc3ccc(OC(F)(F)F)cc3)cc2)c(=O)c1Br | 96 | 87 | 29
Nc1nc(N)c2cc(C(F)(F)F)ccc2n1 | 80 | 1 | 8
COc1cccc(C=CC(=O)N(CCN)Cc2ccccc2)c1.O=C(O)C(=O)O | 99 | 0 | 0

SMILES | Inhibition (Plasmodium falciparum [1]) [%] | Inhibition (Plasmodium falciparum [2]) [%] | Inhibition (HepG2) [%]
Cc1cccc(CN2CCCN(Cc3cccc(C(=O)Nc4ccc(C(C)(C)C)cc4)c3)CC2)c1.O=C(O)C(F)(F)F | 89 | 40 | 98
CCCCCCCN(CCCCCCC)CCCC(=O)Nc1ccnc2ccc(OC)cc12.O=C(O)C(=O)O | 100 | 98 | 43
CO/C(=C\C=C\c1cc2cc(Cl)c(Cl)cc2[nH]1)C(=O)NCCCN1CC(C)N(C)CC1C (stereo unspecified) | 92 | 73 | 38
Cc1ccc2nc(C)cc(N/N=C/c3ccc([N+](=O)[O-])o3)c2c1 | 100 | 99 | 15
C=CCn1c(=N)c(C(=O)NC2CCCCC2)cc2c(=O)n3cccc(C)c3nc21 | 92 | 58 | 0
Cc1cccc2nc(-c3cccc(-c4ccc(C(=O)N5CCCCC5C(C)O)cc4)c3)[nH]c12 (stereo unspecified) | 100 | 91 | 26
CCCc1ccccc1Nc1nc(C)cc(N(CC)CCCN2CCCCC2)n1.O=C(O)C(F)(F)F | 98 | 49 | 27
O=C(NC1CCN(CC2(c3ccccc3)CCCC2)CC1)c1n[nH]cc1Cl | 83 | 87 | 0
CN1CCC(Oc2cc(NC(=O)Nc3ccc(-c4ccncc4)c(Cl)c3)ccc2Cl)CC1 | 99 | 100 | 23
Br.O=C(CNc1ccncc1)c1c[nH]c2ccccc12 | 90 | 62 | 31
Nc1ncc(-c2cccc(OCc3ccccc3)c2)cc1-c1nnc2ccc(Cl)nn12 | 94 | 7 | 0
CCCCOc1ccccc1C(=O)NCc1csc(-c2ccccc2)n1 | 93 | 91 | 17
CCOC(=O)C1=C(C)N=c2sc(=Cc3cc(Cl)ccc3O)c(=O)n2C1c1cc(OC)c(OC)cc1Br (stereo unspecified) | 97 | 76 | 6
O=C(Nc1ccc(Br)c(Cl)c1)c1cc([N+](=O)[O-])cc2cn[nH]c12 | 99 | 63 | 49
COc1cccc2cc(C(=O)N[C@@H](CC(C)C)C(=O)N[C@H](/C=N/NC(=O)OC(C)(C)C)CC(=O)OC(C)(C)C)oc12 | 85 | 57 | 4
CCCCCCCN1CC[C@@H](C[C@H](N)Cc2ccnc3ccc(OC)cc23)[C@@H](CC)C1.O=C(O)C(=O)O | 91 | 51 | 33
CCOc1ccc(C(=O)Nc2cc(Br)c3c(c2)CNCC3)cc1Cl.Cl | 92 | 8 | 13
O=C(O)c1ccc(OCOCOc2ccc(C(=O)O)c(O)c2)cc1O | 99 | 0 | 0
CN1CCC(NCc2cccc(-c3ccc(S(=O)(=O)NCCc4ccccn4)cc3)c2)CC1.O=C(O)C(F)(F)F | 95 | 1 | 10
Cl.O=C(N[C@@H](Cc1ccccc1)[C@H](O)CNC1CCCc2ccccc21)c1cc(C2CCCC2)cc(N2CCCC2=O)c1 (stereo partly specified) | 97 | 99 | 31
